Compounds without any hit were thinned out: in the full panel of roughly 79,000, 15% have a hit. Values without a mark were called inactive. The source made the active and inactive calls. Cut-off read from the data, not from the text of the source: active = growth inhibition above about 70%; inactive = the rest.
Key:
[1] = NCI Yeast Anticancer Drug Screen. Data for the rad50 strain (AID 155);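 note: 0% = growth of vehicle-only cultures of the same strain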; settings: S. cerevisiae rad50 strain growth inhibition; at 50.0 µM; stronger effect = higher value
How it was run: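 DNA repair mutant yeast, compound exposure, growth read-out; inhibition is taken relative to vehicle.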

[2] = NCI Yeast Anticancer Drug Screen. Data for the mec2-1 strain (AID 157); settings: S. cerevisiae mec2-1 strain, at 50.0 µM, stronger effect = higher value
How it was run: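 Yeast mec2-1 mutant treated with compound. Readout: growth inhibition vs vehicle controls.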

[3] = NCI Yeast Anticancer Drug Screen. Data for the sgs1 mgt1 strain (AID 161);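 note: 0% = growth of cultures given vehicle only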; settings: S. cerevisiae sgs1 mgt1 strain, at 50.0 µM, stronger effect = higher value
How it was run: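 Mutant yeast exposed to compound; growth scored against vehicle-only wells.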

[4] = NCI Yeast Anticancer Drug Screen. Data for the cln2 rad14 strain (AID 165);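 note: 0% = growth equal to vehicle treated cultures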; settings: S. cerevisiae cln2 rad14 strain, at 50.0 µM, stronger effect = higher value
How it was run: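 cln2 rad14 yeast strain; compound exposure; growth inhibition read vs vehicle controls.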

[5] = NCI Yeast Anticancer Drug Screen. Data for the bub3 strain (AID 167); settings: S. cerevisiae bub3 mutant strain, at 50.0 µM, stronger effect = higher value
How it was run: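 In this screen, a yeast mutant lacking normal mitotic checkpoint function is challenged with compound. Relative growth versus vehicle gives the inhibition value.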

[6] = NCI Yeast Anticancer Drug Screen. Data for the mlh1 rad18 strain (AID 175); settings: S. cerevisiae mlh1 rad18 strain growth inhibition; at 50.0 µM; stronger effect = higher value
How it was run: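 Yeast w/ defined DNA-repair lesions; compound exposure; growth vs vehicle controls → % inhibition.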

Row | SMILES | growth inhibition [1] | growth inhibition [2] | growth inhibition [3] | growth inhibition [4] | growth inhibition [5] | growth inhibition [6]
1 | Cc1ccc2cccc(-c3cccc4ccccc34)c2n1 | 5.3% | 7.9% | 3.4% | -0.05% | -2.35% | 28.8%
2 | NNC(=O)C(=O)N/N=C1\CCC(=O)CC1C(=O)CCC(=O)Nc1ccc(Cl)cc1 (stereo unspecified) | 10.3% | 1.05% | -16.6% | -9.35% | -0.8% | -17.5%
3 | C/C=C\C=N\NC(=O)C(=O)N/N=C/C=C\C | 0.9% | -17.1% | -7.55% | -56.5% | -8.5% | -0.75%
4 | NC(=S)NO | -1.85% | -3.8% | 2.35% | 22.6% | 8% | -19.9%
5 | Nc1ccc(CCCCOc2ccccc2)cc1 | 98.6% (active) | 99% (active) | 98.5% (active) | 98.5% (active) | 99% (active) | 98.4% (active)
6 | CCCCCC(CCCCC)=C(C#N)C(=O)OCC | -6.15% | 21.1% | 7.55% | -19.4% | 19.9% | 25.8%
7 | O=C(O)/C(O)=C(/O)C(=O)O.[NH-]C1CCCCC1[NH-].[Pt+2] | 27.3% | 29.1% | 28.4% | 16.1% | 26.9% | 25.6%
8 | CC(=O)CC(=O)NCCN(C)C | -23.6% | -43% | -11.2% | 5.95% | -9.3% | -6.65%
9 | C/C(CC/C(C)=N/NC(N)=O)=N/NC(N)=O | 1.7% | -3.5% | -9.85% | 0.55% | 21.9% | -9.2%
10 | Clc1cccc(Cl)c1/C=N/N1CCN(/N=C/c2c(Cl)cccc2Cl)CC1 | 18.9% | 10.1% | 17.9% | 6.45% | -4.1% | 0.7%
11 | NC1=NS(=O)(=O)c2ccccc21 | 14.8% | -11.7% | 3.1% | -48.7% | -1.35% | -1.55%
12 | Cc1cc(OCCOc2ccc(N)cc2)ccc1N1C(N)=NC(N)=NC1(C)C | -1.5% | 12.7% | 6.65% | 83.2% (active) | 1.45% | -3%
13 | NCCCCC(N)C(=O)O (stereo unspecified) | 7.4% | 9.25% | -33.9% | 8.55% | -2.1% | 22%
14 | CCN(CC)C(=O)N1CCN(c2ccccc2)CC1 | -1.4% | 12.3% | -4.95% | 5.65% | 3.45% | -23.8%
15 | Cc1c(Cl)cccc1NC(=O)C(=O)C1C(=O)CC(C)(C)CC1=O | 10.6% | 6.8% | -1.2% | 7.85% | 15.2% | 18.8%
16 | NC(=O)COC(=O)c1c(Cl)nc2sccn12 | 7.55% | 5.1% | -13.9% | 4.75% | 24.6% | 19.1%
17 | COc1ccc(NC(=O)CC(=O)N2N=C(N(CCC#N)c3ccc(Cl)cc3)CC2c2ccccc2)cc1 (stereo unspecified) | 16.5% | -17% | -1.55% | 7.5% | 2.05% | -6.05%
18 | C=CCNC(=O)C1C2C=CC(C2)C1C(=O)NCC=C (stereo unspecified) | 4.95% | -4.8% | -21.9% | -4.85% | -7.95% | 24.8%
19 | COC(=O)c1ccccc1C1CN=NC12Cc1cc(C)ccc1C2=O (stereo unspecified) | -3.25% | 14.2% | -10.4% | -34.4% | -3.5% | -14.8%
20 | O=C1c2ccccc2-c2nc(-c3ccccc3)cc3c2c1nc1ccccc13 | 79% (active) | 51.7% | 67.2% | 64.8% | 75% (active) | -7.15%
21 | Cc1ccc([N+](=O)[O-])c2c(NCCCN(C)C)ccnc12 | 42.2% | 16.1% | 20% | 4.7% | 13.2% | 49.2%

Row | SMILES | growth inhibition [1] | growth inhibition [2] | growth inhibition [3] | growth inhibition [4] | growth inhibition [5] | growth inhibition [6]
22 | O=[N+]([O-])c1ccc2c(N3CCC(CCCC4CCN(c5ncnc6cc([N+](=O)[O-])ccc56)CC4)CC3)ncnc2c1 | 2.55% | -16.7% | 39% | 19.2% | -10.8% | -2.9%
23 | C=CCSc1nc2c(=O)[nH]cnc2n1C1OC(CO)C(O)C1O (stereo unspecified) | -7.35% | 4% | -3.1% | -0.35% | -8.1% | -12.7%
24 | O=S(=O)(O)CC(NCc1ccccc1)c1ccccc1 (stereo unspecified) | -28.9% | -0.45% | -19.6% | -36.9% | 13.8% | -5%
25 | CCCCS(=O)(=O)C1CCCC1=O (stereo unspecified) | -3.5% | 5.5% | -2.55% | -7.1% | 1.45% | 1.9%
26 | O=C([O-])c1cc(I)cc(I)c1[OH2+].O=C([O-])c1cc(I)cc(I)c1[OH2+].[Mn+2] | -1.55% | -19.4% | -6.2% | -23.7% | -46% | 5.8%
27 | O=C(N=C1SCCN1C(=O)C(C(F)(F)F)C(F)(F)F)C(C(F)(F)F)C(F)(F)F | -20.6% | -3.5% | 4.95% | 28.4% | 2.3% | -36.9%
28 | CSCCC(NC(C)=O)C(=O)O (stereo unspecified) | 6.1% | 1.5% | -14.4% | -3.55% | -4.85% | -8.3%
29 | COc1ccc(CCC2(C)OCCCO2)cc1 | 9.75% | -0.65% | -0.85% | -6.75% | -5.8% | 17.4%
30 | CCN(CC(=O)O)C(=O)c1cccnc1 | -17.9% | 4.05% | -33.4% | -28.7% | -6.6% | -6.4%
31 | CC(C)CC(C)OC(=O)CC(CC(=O)OC(C)CC(C)C)C(=O)OC(C)CC(C)C (stereo unspecified) | -6.8% | -17.1% | -13.1% | 26.2% | 20.9% | -4.15%
32 | O=c1c2ccccc2nc(-c2ccccc2)n1/N=C/c1cccnc1 | 0.9% | 49.5% | 30.8% | -10.8% | 7.5% | 41.2%
33 | Clc1ccccc1/C=N/N=C/c1ccccc1Cl | 5.65% | -3.95% | -9.05% | -21.9% | 1.7% | 4.9%
34 | N#CN1CCC2CC(=O)CCC2C1 (stereo unspecified) | 6.2% | 2.95% | -6.5% | 5.75% | 0.75% | -10.6%
35 | Nc1ccc(C(=O)Oc2ccc(OC(=O)c3ccccc3)cc2)cc1 | 9.7% | 20.1% | 18.9% | -6.8% | 0.4% | 13.9%
36 | CCCN(CCCC(NC(C)=O)C(=O)NCc1ccccc1)C(=O)N(C)N=O (stereo unspecified) | -21.1% | -24.8% | -4.25% | 19.9% | -14.8% | -11.9%
37 | N/C(=N\O)c1c(Br)n(C2OC(CO)C(O)C2O)c2ncnc(N)c12 (stereo unspecified) | 12.1% | 11.7% | 4.7% | 10.8% | -2.05% | 1.75%
38 | CC(=O)Nc1c(Nc2ccccc2)[nH]c(C)nc1=S | -5.55% | -9.35% | -0.25% | -17.4% | -3.1% | -9.8%
39 | CC(C1CCCC1=O)C1CCCC1=O (stereo unspecified) | -1.1% | -17.8% | -5.05% | 5.35% | -11.9% | -10.4%
40 | CC(=O)CCc1ccc2c(c1)OCCO2 | 27.9% | -10.7% | -7.55% | -83.2% | -3.8% | -20.9%
41 | O=C1/C(=C/c2ccccc2)CCCC/C1=C\c1ccccc1 | 27.9% | 31% | 40.5% | -1.9% | 9.75% | 15.9%

Reference: PubChem BioAssay (NCI)
